HepG2 viability – HepG2 cytotoxicity, counter-screen for TGF-b inhibitors | HepG2 CAGA-GFP viability, ATP luminescence, 18 h | Potency, µM (highest dose often 46.1 µM), inactives show at the top dose activity change, negative = cytotoxicity, usual class: cytotoxic | hit rate 0.76% among 410,000 | AID 588856
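CellTiter-Glo luminescence gave cytotoxicity after 18 hours at 37 degrees C. The cells were HepG2 CAGA-GFP in 1% FBS DMEM, stimulated with 500 pg/mL TGF-beta after compound addition. %Activity was normalised to no-cell wells (complete cell-killing) and DMSO (no toxicity), and curves were fitted and classified.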
TGFb inhibitor – blocks TGF-b signaling; HepG2 CAGA-GFP TGF-b/SMAD3 reporter, GFP fluorescence, 18 h; TGF-beta stimulated, 500 pg/mL final; hit rate 1.2% among 410,000; Potency, µM (doses to about 46.1 µM), inactives show top-dose activity, negative = inhibition, hits mostly inhibitors; further: on the % scale 0 is the no-effect control and ±100 the full control effect; nearly all actives have a fitted effect of over 65% in size
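GFP signal (ex488/em500-530) from TGF-beta-stimulated HEPG2 CAGA-GFP cells, 500 pg/mL final, 18 h at 37 degrees C in DMEM plus 1% FBS, normalized to unstimulated and DMSO-stimulated controls.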
S2 tox – cell viability loss in ATXN counter-screen; S2 cells (HEK-293 line with an ATXN2-luciferase reporter) viability, CellTiter-Fluor protease fluorescence, 24 h; Potency, µM (titrated, usually from 56.7 µM), most hits filed as cytotoxic; hit rate 0.49% among 400,000; further: nearly all actives have a fitted effect of over 40% in size
GLP-1R agonist – activates the human GLP-1 receptor; AID 624172; hit rate 0.007% among 380,000; HEK293 GLP-1R CRE-luciferase, luminescence, 4-6 h; cells express a hypersensitive GLP-1R form; P43220; Potency, µM (doses to about 45.6 µM), for inactives: top-dose activation, hits mostly activators; further: % of control where 0% means no effect
Target sequence (P43220 whole entry, looked up): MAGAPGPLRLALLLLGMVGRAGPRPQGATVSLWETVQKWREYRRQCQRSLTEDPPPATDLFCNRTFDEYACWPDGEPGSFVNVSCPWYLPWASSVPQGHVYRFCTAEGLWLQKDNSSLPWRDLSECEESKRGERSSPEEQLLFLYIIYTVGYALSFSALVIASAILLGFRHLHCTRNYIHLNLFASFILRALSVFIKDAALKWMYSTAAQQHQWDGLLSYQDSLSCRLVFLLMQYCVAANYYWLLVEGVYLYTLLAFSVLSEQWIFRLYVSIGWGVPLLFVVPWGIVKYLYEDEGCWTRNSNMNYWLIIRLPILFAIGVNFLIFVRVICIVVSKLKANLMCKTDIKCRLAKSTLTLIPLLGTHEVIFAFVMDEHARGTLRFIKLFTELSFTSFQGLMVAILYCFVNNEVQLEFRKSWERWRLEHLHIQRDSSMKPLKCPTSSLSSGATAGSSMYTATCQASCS
GLP-1R inv ag – acts as inverse agonist at human GLP-1 receptor. P43220. hit rate 1.6% among 410,000. Potency, µM (series often up to 38.3 µM), for inactives: at the top dose activity change, negative = inhibition, most hits filed as inhibitors. HEK293 GLP-1R CRE-luciferase, luminescence, 24 h; GLP-1R form is constitutively active; further: on the % scale 0 is the no-effect control and ±100 the full control effect; nearly all actives have a fitted effect of over 55% in size
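qHTS in 1536-well format: reporter HEK293 cells expressing constitutive GLP-1R activity in DMEM + 10% Nu serum, 24 hr with compounds at 37 deg C, luminescence read after 12 min with detection reagent.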
ATXN2 expr inh – inhibitors of ATXN2 expression; hit rate 0.72% among 360,000; HEK-293 ATXN2-luciferase reporter, luminescence, 24 h; Potency, µM (series often up to 57 µM), without a hit: at the top dose activity change, negative = inhibition, usual class: inhibitors; further: on the % scale 0 is the no-effect control and ±100 the full control effect; nearly all actives have a fitted effect of over 55% in size
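ATXN2-luciferase reporter cells (luciferase flanked by upstream and downstream ATXN2 gene portions) were treated 24 h at 37 °C with compounds at up to 57 uM. SteadyGlo luminescence gave expression; GF-AFC fluorescence gave viability.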
* = called active by the depositor; i = inactive; ? = inconclusive; . = not tested or not shown. Hits are enriched below; roughly 3.7% of the tested compounds scored in any of these assays. The call rests on the fitted dose curve; in most records, active means well fitted curve in the direction sought with a large enough effect; inconclusive means small, poorly fitted or top-dose-only effect, or another doubt; inactive means no such curve, though single readings can be large; an effect the other way counts as inactive or inconclusive. Potency means the concentration at half of the fitted maximal effect.

SMILES	HepG2 viability	TGFb inhibitor	S2 tox	GLP-1R agonist	GLP-1R inv ag	ATXN2 expr inh
CC1=NNC(=O)/C1=C\c1cn(-c2ccccc2)nc1-c1cccs1	7.94µM*	5.62µM*	3.16µM*	0.8%	?	.
O=C(N(c1ccccc1)c1ccccc1)N(c1ccccc1)c1ccccc1	-10.4%	15.8µM*	?	4.6%	?	.
O=C(O)c1cc(N/N=C/c2ccc3c(c2)OCCO3)ccc1Cl	-11.7%	-10.3%	i	-37.1%	?	4.47µM*
Cc1cc([N+](=O)[O-])ccc1NCc1ccccc1	-14.9%	-30.9%	i	15.4%	12.0%	4.6%
COc1cccc(-n2c(SC)nnc2C2CCN(Cc3cccc(OC)c3O)CC2)c1	.	.	i	.	.	.
COc1ccc(C(=O)/C=C2/C(=O)Nc3ccccc32)c(OC)c1	10µM*	12.6µM*	i	-5.6%	?	-13.1%
O=C(Nc1cccc(C(F)(F)F)c1)c1ccc(F)c(S(=O)(=O)N2CCc3ccccc3C2)c1	-33.5%	11.2µM*	.	.	?	.
COC(=O)c1cc(NC(=O)c2cc(-c3ccccc3Cl)oc2C(F)(F)F)ccc1N1CCOCC1	28.1%	-5.5%	?	13.2%	3.98µM*	.
CC(N)=Nc1ccc([N+](=O)[O-])cc1	2.9%	4.3%	i	-7.9%	10.8%	-6.2%
COc1ccccc1Cc1c(-c2ccc(OC)c(OC)c2)nc2ccc(C)cn12	-18.6%	?	22.4µM*	?	-0.2%	0.0%
O=C(CCc1ccccc1)NC(=S)Nc1cccc(C(=O)O)c1	1.2%	-5.9%	i	-4.3%	-16.6%	10.1%
O=C(Cn1nnc(-c2ccccc2)n1)N/N=C/c1cc([N+](=O)[O-])ccc1O	6.5%	9.1%	?	14.6%	5.9%	?
O=C(CCl)Nc1cccc(-c2cnc3ccccc3n2)c1	11.2µM*	7.08µM*	.	-0.5%	8.91µM*	?
C=CS(=O)(=O)N(Cc1ccccc1Br)[C@H](CO)CC(C)C	-46.9%	?	31.6µM*	-0.3%	?	?
Cc1ncc2c(c1CNC(=O)c1cncs1)CCN(C(=O)c1ccc(C(C)(C)C)cc1)C2	.	.	i	.	.	.
Oc1[nH]c2ccccc2c1N=NC(=S)NCCc1ccccc1	-49.8%	11.2µM*	i	8.9%	?	-3.8%
Cc1ccc(NC(=O)C2CCCN(S(=O)(=O)c3cccc4nsnc34)C2)cc1C (stereo not drawn)	-23.7%	-27.5%	i	-2.8%	-20.3%	-14.3%
O=C(NC1=C(NC2CCS(=O)(=O)C2)C(=O)c2ccccc2C1=O)c1ccccc1 (stereo not drawn)	-117.4%	?	29.9µM*	-5.6%	?	?
Cc1csc(NC(=O)c2sc3nc4c(c(C(F)(F)F)c3c2N)CCC4)n1	.	.	.	.	.	0.0968µM*
Nn1cnnc1SCC(=O)Nc1ccc(C2CCCCC2)cc1	-4.3%	-25.0%	i	-0.9%	36.9%	41.7%
CCOC(=O)COc1ccccc1C1C(C(=O)OC)=C(C)NC2=C1C(=O)c1ccccc12 (stereo not drawn)	-62.2%	15.8µM*	?	.	5.3%	-6.5%
Clc1cccc(-n2cc(-c3ccccc3)c3c(N4CCCCC4)ncnc32)c1	-0.3%	-1.4%	.	.	2.2%	.
CN(C)c1nc(C=C(C#N)C#N)c(Cl)n1-c1ccc(F)cc1	8.91µM*	5.01µM*	22.4µM*	7.8%	?	?
CCCn1nc(C(=O)N2CCc3ccccc32)c2ccccc2c1=O	-12.8%	-0.1%	i	17.2%	?	-17.5%
C[C@H](NC(=O)C(C#N)=Cc1cccc(Br)n1)c1ccccc1	.	.	.	.	.	21.7µM*
SMILES	HepG2 viability	TGFb inhibitor	S2 tox	GLP-1R agonist	GLP-1R inv ag	ATXN2 expr inh
COc1cc(SC)ccc1C(=O)N(CC(=O)Nc1ccccc1Br)Cc1ccco1	2.9%	-26.8%	i	16.3%	10µM*	-13.4%
CCc1ccc(CNC(=O)C2CCCN(c3nnc(C)c4c(C)n(-c5ccccc5)nc34)C2)cc1 (stereo not drawn)	-51.4%	?	20µM*	3.2%	9.1%	?
COc1ccc(Br)cc1/C=N/NC(=O)c1ccc(COc2ccc3c(c2)CCC3)o1	8.4%	0.0%	i	1.6%	2.4%	44.8%
OC(COc1ccccc1)CN(Cc1ccccc1)CC(O)COc1ccccc1 (stereo not drawn)	-45.4%	?	i	-1.6%	?	-31.9%
Cc1ccccc1CNC(=O)C1CCCN(c2nnc(C)c3c(C)n(-c4ccccc4)nc23)C1 (stereo not drawn)	-15.9%	-5.5%	31.6µM*	11.5%	28.1%	20µM*
CCOc1ccc(/C=C2\CCC(C3CCCC3)C2=O)cc1 (stereo not drawn)	4.8%	20.7%	i	0.7%	11.5%	46.7%
O=C1CC(c2cccc(Cl)c2)c2cc3c(cc2N1)CCC3 (stereo not drawn)	-52.8%	10µM*	?	17.7%	0.0%	?
CN(C)CCCNC(=O)/C(=C/c1ccc(-c2ccc([N+](=O)[O-])cc2)o1)NC(=O)c1ccccc1	-15.1%	-24.4%	i	-4.3%	?	-36.2%
O=C(Nc1nnc(CCc2ccccc2)s1)C1CCN(C(=O)c2ccco2)CC1	-8.2%	-17.0%	.	.	.	.
Cc1c(C(=O)N(CCO)C(C)C)cnn1-c1ncc2c(n1)-c1ccccc1CCC2	.	.	i	.	.	.
CC(C)NC[C@@H](C(=O)N1CCN(c2ncnc3c2[C@H](C)C[C@H]3O)CC1)c1ccc(Cl)cc1	.	.	.	.	.	19.3µM*
CN(C)CCCNC(=O)/C(=C\c1ccc(-c2ccc(Br)cc2)o1)NC(=O)c1ccccc1	11.2µM*	?	i	-51.7%	?	?
CC(C)Oc1ccc(C(=O)NCC2Cc3cc(F)cc(-c4cnccn4)c3O2)cc1 (stereo not drawn)	.	.	i	.	.	.
CC(N)c1csc(Nc2ccc(S(C)(=O)=O)cc2)n1 (stereo not drawn)	3.2%	-13.7%	i	3.8%	-5.9%	12.9%
COc1ccc(NC(=O)Cn2cc(S(=O)(=O)c3ccccc3)c(=O)c3cc(C)ccc32)cc1Cl	-1.5%	-20.8%	i	-0.1%	-29.1%	7.7%
Cc1cccc(CNC(=O)c2oc3c(c2C)-c2nn(Cc4cccc(Cl)c4)cc2CC3)c1	-7.3%	?	.	.	?	.
O=C(Nc1ccccc1N1CCCCC1)C1CCN(S(=O)(=O)c2cccc(C(F)(F)F)c2)CC1	-16.1%	-8.3%	i	-5.4%	11.2µM*	3.3%

Assay outcomes as filed in PubChem.
